Measurements reported in PubChem BioAssay AID504545 (Broad Institute, 2011).
Results with a measured potency or affinity are listed apart. Results filed as inconclusive are left out. Active and inactive are the calls of the source. The rule behind the calls is not given here.

Target: Cyclin-dependent kinase 5 activator 1 (Homo sapiens) + Cyclin-dependent kinase 5 (Homo sapiens) (UniProt Q15078+Q00535)
Experiment: blockade of human CDK5 activity – biochemical, cherry-picked samples, set 2, dose response (AID 504545)
Details: CDK5/p35 kinase activity, biochemical plate reader; series mostly up to 30 µM; activity change, negative = inhibition: at the top concentration

Chain of Cyclin-dependent kinase 5 activator 1 (Homo sapiens) + Cyclin-dependent kinase 5 (Homo sapiens) (Q00535 whole entry, looked up): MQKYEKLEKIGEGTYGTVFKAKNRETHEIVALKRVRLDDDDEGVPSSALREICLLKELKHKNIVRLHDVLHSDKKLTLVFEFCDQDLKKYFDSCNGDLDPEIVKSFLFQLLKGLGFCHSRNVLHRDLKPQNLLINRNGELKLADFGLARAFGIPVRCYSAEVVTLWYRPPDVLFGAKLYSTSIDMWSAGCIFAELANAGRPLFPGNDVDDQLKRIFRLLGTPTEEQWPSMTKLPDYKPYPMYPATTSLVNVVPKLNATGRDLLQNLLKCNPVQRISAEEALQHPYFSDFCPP
Chain of Cyclin-dependent kinase 5 activator 1 (Homo sapiens) + Cyclin-dependent kinase 5 (Homo sapiens) (Q15078 whole entry, looked up): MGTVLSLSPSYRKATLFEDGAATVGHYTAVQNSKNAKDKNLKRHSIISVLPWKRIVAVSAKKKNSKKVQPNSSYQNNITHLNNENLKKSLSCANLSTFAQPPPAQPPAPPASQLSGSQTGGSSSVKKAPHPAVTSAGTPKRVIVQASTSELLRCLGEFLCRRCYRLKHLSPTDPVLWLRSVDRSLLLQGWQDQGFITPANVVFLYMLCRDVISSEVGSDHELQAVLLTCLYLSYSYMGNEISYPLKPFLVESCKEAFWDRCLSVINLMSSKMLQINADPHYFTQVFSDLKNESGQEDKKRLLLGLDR

Activity change, negative = inhibition, inactive:
C=CC(=O)Nc1ccc(Nc2ccnc(Nc3ccc(N4CCN(C)CC4)cc3)n2)cc1 14.6%
Clc1ccc(N/N=C/c2ccncc2)cc1Cl -9.21%
O=C(NNC(=O)c1cccs1)c1ccccc1 -8.86%
O=C(O)c1ccc(N/N=C/c2ccc(C(F)(F)F)cc2)cc1 -7.66%
Oc1ccc(C=NNc2ccccn2)c(O)c1 -16.7%
COc1ccc(C(=O)N2CCN(c3ccccn3)CC2)cc1 7.99%
COc1cc(OC)cc(C(=O)N2CCN(c3ccccn3)CC2)c1 1.08%
COc1cccc(C(=O)N2CCN(c3ccccn3)CC2)c1 11.5%
CC(C)(C)N=Cc1c(O)ccc2oc3c(c12)CCCC3 -1.17%
